Screening data as filed in PubChem BioAssay.
AmpC detergent: blocks E. coli AmpC beta-lactamase in detergent assay. P00811. AmpC hydrolysis of nitrocefin, absorbance 480 nm, 0.01% Triton. Potency, µM (doses to about 114 µM), for inactives: top-dose activity change, negative = inhibition, usual class: inhibitors. 370,000 tested, 0.041% active;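 further: 0% = no-compound wells and -100% = no-enzyme wells; nearly all actives have a fitted effect of over 25% in size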
Target sequence (P00811 whole entry, looked up): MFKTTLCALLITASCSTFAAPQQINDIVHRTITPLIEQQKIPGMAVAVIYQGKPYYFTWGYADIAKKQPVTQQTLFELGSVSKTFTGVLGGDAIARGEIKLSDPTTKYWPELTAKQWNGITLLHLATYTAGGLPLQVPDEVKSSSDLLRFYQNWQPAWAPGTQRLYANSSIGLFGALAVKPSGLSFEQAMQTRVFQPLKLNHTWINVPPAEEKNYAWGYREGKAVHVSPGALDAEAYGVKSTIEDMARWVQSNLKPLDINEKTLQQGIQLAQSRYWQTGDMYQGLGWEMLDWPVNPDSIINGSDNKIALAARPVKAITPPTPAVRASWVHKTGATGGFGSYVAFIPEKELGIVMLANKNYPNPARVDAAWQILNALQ
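AmpC (5.3 nM in the dispensed reagent) in 20 mM phosphate pH 7.0 with 0.01% (detergent screen) or 0.0001% Triton X-100 was preincubated with compounds for 15 min at room temperature. Nitrocefin was then added from an 800 uM solution, and hydrolysis was followed at 480 nm.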
Sm TGR inh: blocks Schistosoma mansoni thioredoxin glutathione reductase. purified TGR, DTNB reduction, TNB absorbance 405 nm. AID 485364. 360,000 tested, 3% active. Q962Y6. Potency, µM (highest dose often 114 µM), for inactives: at the top dose activity change, negative = inhibition, actives largely listed as inhibitors; further: nearly all actives have a fitted effect of over 60% in size
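Kinetic colorimetric format: TGR-catalysed, NADPH-driven DTNB reduction monitored via TNB absorbance. Enzyme dispensed at 20 nM; compound exposure 15 min at room temperature before reaction start.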
AmpC inh no detg: AmpC beta-lactamase inhibition without detergent; P00811; AmpC nitrocefin hydrolysis, absorbance 480 nm, 0.0001% Triton; Potency, µM (highest dose often 57.1 µM), inactives show top-dose activity change, negative = inhibition, most hits filed as inhibitors; 330,000 tested, 0.52% active; AID 485341;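 further: plate controls were no compound for no effect and no enzyme for full effect; nearly all actives have a fitted effect of over 20% in size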
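AmpC (5.3 nM in the dispensed reagent) in 20 mM phosphate pH 7.0 with 0.01% (detergent screen) or 0.0001% Triton X-100 was preincubated with compounds for 15 min at room temperature. Nitrocefin was then added from an 800 uM solution, and hydrolysis was followed at 480 nm.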
The depositor's hits bear a star; ? = inconclusive; / = not tested or not shown; [ ] = remark or other dose. The list is not random: actives were taken first. Their share in the collection is about 3.3%. The call rests on the fitted dose curve; in most records, active means well fitted curve in the direction sought with a large enough effect; inconclusive means small, poorly fitted or top-dose-only effect, or another doubt; inactive means no such curve, though single readings can be large; an effect the other way counts as inactive or inconclusive. Unless noted, on the % scale 0 is the no-effect control and ±100 the full control effect; potency means the concentration at half of the fitted maximal effect.

SMILES | AmpC detergent | Sm TGR inh | AmpC inh no detg
CCOC(=O)Cc1csc(NC(=O)/C=C/c2ccco2)n1 | 2.5% | 11.2µM* | -22.3%
Cc1ccc(NC(=O)c2ccc(OC(=O)COc3ccc(Cl)cc3C)cc2)cc1 | ? | 1.6% | -11.2%
Cc1ccc(CNC(=O)CS(=O)Cc2nc(-c3cccs3)oc2C)cc1 (configuration not stated) | ? | 25.1µM* | 1.0%
O=C(COC(=O)c1ccco1)NCCNC(=O)COC(=O)c1ccco1 | 4.7% | 2.4% | -11.2%
O=C(CCCOc1ccccc1)NC(=S)Nc1ccccc1 | 8.6% | / | -23.6%
Cc1cccc(NC(=O)/C(C#N)=C/c2ccccc2O)n1 | -5.5% | 89.1µM* | -9.1%
COc1ccc(/C=C/C(=O)c2c(O)cc(C)oc2=O)c(OC)c1 | 4.8% | 0.0% | -39.2%
CCOc1ccc(C(=O)NC(=S)Nc2cccnc2)cc1[N+](=O)[O-] | 1.3% | ? | -13.1%
O=C(NC1CCSc2ccccc21)c1ccc(F)c(S(=O)(=O)N2CCOCC2)c1 (configuration not stated) | -4.7% | 39.8µM* | 108.5%
COC(=O)C1=C(C)N(C)C(=O)/C1=C\c1ccco1 | -11.6% | -47.3% | -8.7%
Nc1nc(Sc2c([N+](=O)[O-])cc(C(F)(F)F)cc2[N+](=O)[O-])n[nH]1 | -1.1% | 7.94µM* | -14.9%
CCC(=O)/C=C1/Sc2ccccc2N1CC | ? | -22.5% | -16.9%
NC(=O)CSc1nnc(-c2cccs2)n1Cc1ccco1 | -4.1% | -20.8% | -3.1%
Cc1cccc(CN2CCN(C(=O)Cc3ccccc3)CC2)c1 | ? | -20.0% | 28.0%
COc1ccc(CCNc2oc(COc3ccc(F)cc3)nc2C#N)cc1 | 0.6% | -13.6% | -38.1%
O=C(NC1CCCCC1)C(c1ccncc1)N(Cc1ccccc1)C(=O)c1ccc(-c2ccccc2)[nH]1 (configuration not stated) | -2.8% | -2.8% | 73.3%
CCSc1cc(C2C(C#N)=C(N)OC(C)=C2C(=O)OC)c(C)o1 (configuration not stated) | 1.0% | 25.1µM* | -7.3%
CCN(CC)Cc1c(NC(=O)c2ccccc2)sc(C)c1C | ? | 8.91µM* | -25.5%
COc1ccc(NC(=O)CSc2nc(-c3ccco3)nc3cc(=O)[nH]n23)cc1Cl | -0.5% | ? | -29.3%
Cc1ccc(-c2ccc(C(=O)NCc3ccc(Cl)cc3)o2)c2ccccc12 | -13.3% | 14.1µM* | ?
Cc1ccc2nc(CSc3nnc(NC(=O)C(C)C)s3)cc(=O)n2c1 | -4.7% | -0.4% | /
COC(=O)C(CO)NC(=O)C1CCCN1C(=O)CNC(=O)OCc1ccccc1 (configuration not stated) | -2.6% | -21.7% | -4.7%
CCC(C)N1C(=O)/C(=C\c2cnc(N(C)C)nc2)C(=O)NC1=S (configuration not stated) | -1.1% | 10µM* | -1.4%[2.29 µM]
O=C(NCC(c1ccco1)N1CCOCC1)c1ccc([N+](=O)[O-])cc1 (configuration not stated) | 2.5% | 3.98µM* | -12.6%
O=C1NC(=O)C(=Cc2ccc(OCCOc3ccc([N+](=O)[O-])cc3)cc2)C(=O)N1 | -5.2% | 15.8µM* | -33.4%
SMILES | AmpC detergent | Sm TGR inh | AmpC inh no detg
CCOP(=O)(OCC)C(C#N)=C1SCN(c2ccc(Cl)cc2)CS1 | -12.9% | ? | -19.2%
COC(=O)C1=C(C)N(Cc2ccco2)C(=O)/C1=C\c1ccc(N(C)C)cc1 | -16.2% | -34.3% | -10.8%
COc1ccc(C(=O)C2CCCN(C(=O)c3ccccc3C(C)=O)C2)cc1F (configuration not stated) | 8.6% | 39.8µM* | 61.1%
CC(N=Cc1cccc(O)c1O)c1ccccc1 (configuration not stated) | ? | 5.62µM* | -40.7%
O=C(Nc1ccc(Br)cc1)c1cccc(N2C(=O)C3CCCCC3C2=O)c1 (configuration not stated) | -1.0% | 2.3% | -16.0%
COc1cccc(-c2cc(CC3(O)CCN(CCCc4ccccc4)CC3)on2)c1 | 4.4% | -0.2% | 35.7%
CN(CC(=O)Nc1ccc(F)cc1)C(=O)COC(=O)/C=C/c1ccc(OC(F)F)cc1 | -10.5% | -6.4% | 10.5%
CCOc1ccc(NC(=O)C(c2ccccn2)N(C(=O)CCl)c2ccc(OC)cc2)cc1 (configuration not stated) | -4.7% | 44.7µM* | 83.7%
COc1ccc(C(=O)N2CCCN(C)CC2)cc1S(=O)(=O)N1CCCc2ccccc21 | ? | -16.3% | 3.1%
c1ccc(COCC2CCNCC2)cc1 | ? | 0.7% | 1.4%
O=C(Nc1ccccc1NC(=O)c1csnn1)c1csnn1 | 2.3% | -2.8% | -14.4%
COc1cccc(CC(=O)OCC(=O)NNC(=O)c2ccc(Br)cc2)c1 | 2.6% | -1.7% | -27.2%
O=C(CSc1nc2ccc(Cl)cc2[nH]1)NCc1ccco1 | -7.9% | 14.1µM* | -19.8%
COC(=O)C1=C(C)NC(=O)/C1=C\c1cc(C)n(-c2ccc(F)cc2)c1C | 1.3% | / | 0.7%
Nc1ccc(NC(=O)c2ccc(C(=O)Nc3ccc(N)cc3)cc2)cc1 | -10.8% | 2.3% | -30.3%
CCOc1ccccc1NC(=S)NCCCn1ccnc1 | 5.4% | -34.2% | -20.0%
COc1ccc(C(=O)/C=C/Nc2ccc([N+](=O)[O-])cc2C)cc1OC | 3.5% | 1.7% | 2µM*
Cc1ccc(S(=O)(=O)CCC(=O)Nc2sccc2C(N)=O)cc1 | / | / | -24.4%
NC(=O)NC(=O)CSc1nnc(-c2ccc(Cl)cc2)n1CC1CCCO1 (configuration not stated) | -0.7% | 1.3% | -9.8%
CSc1ccc(C2Nc3cccc4cccc(c34)N2)cc1 | ? | 25.1µM* | 59.8%
CS(=O)(=O)c1ccc(Cl)c(NC(=O)CCl)c1 | 3.3% | 6.31µM* | -14.0%
O=C(O)c1cccnc1SC1CC(=O)N(c2cccc(C(F)(F)F)c2)C1=O (configuration not stated) | ? | ? | -0.7%
CCOc1ccc(OCCCC(=O)Nc2cc(Cl)ccc2-n2cncn2)cc1 | -15.2% | -0.8% | 14.5%
Cc1ccc(Cl)cc1N1CCN(C(=O)c2cc(S(=O)(=O)N3CCCCC3)cn2C)CC1 | 15.3% | -3.0% | /
COc1ccccc1CCNC(=O)C(=O)NCC(c1cccs1)S(=O)(=O)c1ccc(F)cc1 (configuration not stated) | -1.0% | -1.0% | /
O=C(CSc1nnc(Nc2ccccc2)s1)NCc1ccco1 | ? | ? | -19.4%
COc1cccc(C(=O)N2c3nc(-c4ccco4)nn3C3(CCCCC3)[C@@H]3CCCC[C@@H]32)c1 | 5.0% | 7.94µM* | /
O=C(CN(c1cccc([N+](=O)[O-])c1)S(=O)(=O)c1ccccc1)N1CCCCC1 | -16.4% | 4.1% | 2.1%
